Assay results: PubChem BioAssay (NCATS)
Several values for one entry are separate records, joined by “and”; a condition that tells them apart may be missing. Equal entries are not always repeated. Values without a mark were called inactive. Results filed as inconclusive are left out. A call without a number means that no potency is given here. Activity calls are given as the source filed them. Unless noted, calls come from the whole dose curve; as a rule, active = well fitted curve in the direction sought with a large enough effect; inconclusive = small, poorly fitted or top-dose-only effect, or another doubt; inactive = no such curve, though single readings can be large; an effect the other way counts as inactive or inconclusive.

Legend:
[1] = Cell Viability - Jurkat (AID 426;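 active = dose-dependent loss of cell ATP signal giving a full or clear fitted curve, ranked by lower potency value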;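 note: potency is the fitted concentration of half-maximal effect; cells exposed to compound for 40 hours at 37 °C before ATP read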); conditions: qHTS
Outline: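 Cytotoxicity taken as drop in cellular ATP (CellTiter-Glo luminescence, 20 min room temperature) after 40 hr, 37C treatment of 5000 Jurkat Clone E6-1 cells per well; concentration-response fitted with Hill equation for AC50.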

[2] = Cell Viability - Hek293 (AID 427;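 active = compounds whose dose-response curve shows a full or clear partial loss of cell viability, called from curve shape rather than a numeric limit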;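 note: potency is the fitted concentration of half-maximal effect; cells exposed to compound for 40 hours at 37 °C before reading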); conditions: qHTS
Outline: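 AC50 values derive from Hill-modelled concentration-response of ATP-based luminescence, normalized between DMSO-only and 100 uM tamoxifen controls. Cells were exposed in complete culture medium for 40 hr at 37 °C before detection.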

[3] = Cell Viability - HepG2 (AID 433; calls by dose curve;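 note: potency is the fitted concentration of half-maximal effect; cells exposed to compound for 40 hours; potency for ATP loss meaning cytotoxicity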); conditions: qHTS
Outline: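 HepG2 cells, 1500 per well, treated 40 hr at 37 °C in complete medium; viability from intracellular ATP by CellTiter-Glo luminescence. Normalized to DMSO and 100 uM tamoxifen; AC50 from Hill fit of qHTS concentration-response.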

[4] = Cell Viability - HUV-EC-C (AID 542); conditions: HUV-EC-C endothelial cell viability, qHTS; series mostly up to 92.2 µM;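 note: cells exposed to compound for 40 hours; nearly all actives have a fitted effect of over 35% in size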
Outline: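 CellTiter-Glo luminescence measured ATP loss in HUV-EC-C cells (1000/well) after 40 hr compound exposure at 37 °C, in complete culture medium. Concentration-response data were Hill-fitted to give AC50.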

[5] = Cell Viability - H-4-II-E (AID 543); conditions: H-4-II-E rat hepatoma viability; series mostly up to 92.2 µM;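 note: cells exposed to compound for 40 hours; nearly all actives have a fitted effect of over 35% in size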; note: potency is the fitted concentration of half-maximal effect
Outline: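 CellTiter-Glo luminescence (intracellular ATP) measured after 40 h compound exposure at 37 °C in H-4-II-E rat hepatoma cells seeded at 1500/well. Values are AC50s fitted with the standard Hill equation.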

[6] = Cell Viability - SH-SY5Y (AID 544); conditions: SH-SY5Y neuroblastoma cell viability; series mostly up to 92.2 µM;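 note: cells exposed to compound for 40 hours; nearly all actives have a fitted effect of over 55% in size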; note: potency is the fitted concentration of half-maximal effect
Outline: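 Cytotoxicity measured via ATP-dependent luciferase luminescence (CellTiter-Glo) following 40 h, 37 °C exposure of 1500 SH-SY5Y cells per well. Concentration-response data were fitted with the standard Hill equation to give AC50.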

[7] = Cellular Toxicity (caspase-3) SHSY5Y (AID 657); conditions: SH-SY5Y caspase-3 activation, DMSO zero, 10 µM staurosporine = 100%; series mostly up to 91.7 µM
Outline: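 SH-SY5Y human neuroblastoma cells, 1500/well, exposed to compound for 16 hours at 37 °C in complete medium. Caspase-3/7 activity read by Caspase-Glo luminescence after 1 hr at room temperature, normalized to DMSO and 10 uM staurosporine; AC50 from Hill fit.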

[8] = Cellular Toxicity (caspase-3) SK-N-SH (AID 661); conditions: SK-N-SH caspase-3 activation, qHTS, DMSO as zero, staurosporine as full; series mostly up to 91.7 µM
Outline: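 Caspase 3/7 activation was read by luminogenic substrate cleavage after 16 hour treatment of SK-N-SH cells. Signal was scaled between DMSO and 10 uM staurosporine, and concentration-response data were fitted with the Hill equation for AC50.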

[9] = Cellular Toxicity (caspase-3) H-4-II-E (AID 663); conditions: H-4-II-E rat hepatoma; Potency: caspase-3 activation; series mostly up to 92.2 µM
Outline: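 Caspase 3/7 activation measured in H-4-II-E cells in complete culture medium after 16 hr treatment at 37 °C, using luciferase-coupled substrate readout; AC50 values come from Hill-equation fits of normalized concentration-response data.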

[10] = Cellular Toxicity (caspase-3) N2a (AID 665); conditions: N2a cells, luminescence, normalized: DMSO 0%, 10 µM staurosporine 100%; series mostly up to 92.2 µM;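 note: compound exposure lasted 16 h at 37 °C before readout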
Outline: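 Caspase-3/7 activation measured as luminescence from Caspase-Glo reagent (1 h, room temperature) after 16 h compound exposure of mouse N2a cells. AC50 values from Hill-equation concentration-response, scaled between DMSO and 10 uM staurosporine.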

[11] = Cellular Toxicity (caspase-3) NIH 3T3 (AID 666); conditions: NIH 3T3 caspase-3 activation, apoptosis/toxicity, 0% DMSO, 100% is 100 µM tamoxifen; series mostly up to 92.2 µM;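 note: caspase signal read after 16 h compound exposure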
Outline: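 Caspase-Glo 3/7 luminescence reported caspase activation in 1000 NIH 3T3 cells/well after 16 h compound exposure at 37 C. DMSO set basal and 100 uM tamoxifen set 100% stimulation; concentration-response modeled with the Hill equation for AC50.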

[12] = MultiTox-Fluor Cytotoxicity Assay - LYMP1-001 - Dead Cells (AID 946); conditions: LYMP1-001 lymphoblastoid cells, dead-cell protease fluorescence; series mostly up to 92.2 µM; note: potency is the fitted concentration of half-maximal effect
Outline: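 In this qHTS, 15 uM tetraoctylammonium bromide defined 100% and DMSO defined basal activity. Lymphoblastoid cells (LYMP1-001, 2500 per well) received compound for 16 hr at 37 C before a fluorogenic dead-cell substrate readout at 485/520 nm.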

[13] = Cell Viability - LYMP1-002 - Assay at 16 hr (AID 948); conditions: LYMP1-002 lymphoblastoid cell viability; series mostly up to 92.2 µM; note: potency is the fitted concentration of half-maximal effect
Outline: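 LYMP1-002 human lymphoblastoid cells, 2500/well, were treated with compounds for 16 hr at 37 C in complete medium. Viability was read as intracellular ATP by CellTiter-Glo luminescence, and AC50 was derived from a Hill fit to concentration-response data.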

[14] = Cell Viability - LYMP2-010 (AID 981); conditions: LYMP2-010 lymphoblastoid cell viability, qHTS; series mostly up to 92.2 µM;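 note: cells exposed to compound for 24 hours at 37 °C; nearly all actives have a fitted effect of over 55% in size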; note: potency is the fitted concentration of half-maximal effect
Outline: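 CellTiter-Glo ATP luminescence measured cytotoxicity after 24 h compound exposure at 37 C. LYMP2-010 cells were seeded at 2500/well, with tetraoctylammonium bromide as control; concentration-response curves gave AC50 values by the Hill equation.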

[15] = Cell Viability - LYMP2-012 (AID 982); conditions: LYMP2-012 lymphoblastoid cell viability qHTS; series mostly up to 92.2 µM;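 note: cellular ATP by luciferase luminescence where a drop means cytotoxicity; cells exposed to compound for one day before reading; nearly all actives have a fitted effect of over 55% in size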; note: potency is the fitted concentration of half-maximal effect
[16] = Cell Viability - LYMP2-018 (AID 985); conditions: LYMP2-018 lymphoblastoid cells, viability (qHTS); series mostly up to 92.2 µM; note: nearly all actives have a fitted effect of over 50% in size; note: potency is the fitted concentration of half-maximal effect
Outline: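 Viability read as CellTiter-Glo luminescence (cellular ATP) after 24 hr compound exposure at 37 C of 2500 LYMP2-018 lymphoblastoid cells/well, pre-plated 5 hr. Hill-equation modelling gave AC50.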

[17] = Cell Viability - LYMP2-024 (AID 988); conditions: LYMP2-024 lymphoblastoid cell viability; series mostly up to 92.2 µM; note: nearly all actives have a fitted effect of over 60% in size; note: potency is the fitted concentration of half-maximal effect
Outline: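 Cytotoxicity was taken as a decrease in ATP (CellTiter-Glo luminescence) after 24 hr compound exposure at 37 C of LYMP2-024 lymphoblastoid cells, 2500 cells/well. Concentration-response data were fitted to the Hill equation to give AC50.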

[18] = molecular target: Retinoic acid receptor RXR-alpha (Homo sapiens) (UniProt P19793); assay: qHTS assay for small molecule antagonists of retinoid X receptor alpha signaling (AID 588546; active = well fitted inhibition curve with a large enough effect in the signal ratio, with a control signal flat, not every such curve was filed as active; the % refers to the signal ratio;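 note: cells stimulated with 9-cis-retinoic acid as agonist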); conditions: HEK293T RXRa-UAS-bla, beta-lactamase ratio, antagonist mode
Chain of Retinoic acid receptor RXR-alpha (Homo sapiens) (P19793 whole entry, looked up): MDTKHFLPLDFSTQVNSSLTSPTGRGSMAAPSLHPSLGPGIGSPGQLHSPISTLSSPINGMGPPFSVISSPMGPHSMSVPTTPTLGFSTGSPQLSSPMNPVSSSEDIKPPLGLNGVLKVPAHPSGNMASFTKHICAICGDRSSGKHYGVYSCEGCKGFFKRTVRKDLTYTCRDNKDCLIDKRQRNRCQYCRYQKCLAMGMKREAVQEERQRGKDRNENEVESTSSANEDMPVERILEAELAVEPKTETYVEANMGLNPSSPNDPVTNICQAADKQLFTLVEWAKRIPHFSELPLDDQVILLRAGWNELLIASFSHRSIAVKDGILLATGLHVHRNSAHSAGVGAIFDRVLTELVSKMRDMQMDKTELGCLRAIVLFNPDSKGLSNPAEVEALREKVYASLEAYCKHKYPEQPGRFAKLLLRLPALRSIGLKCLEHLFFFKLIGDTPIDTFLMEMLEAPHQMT
Outline: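 Beta-lactamase reporter inhibition, read as CCF4 fluorescence ratio (ex 405, em 460/530 nm) after 2 h at RT. HEK293T UAS-bla cells, 2500/well, were stimulated with 9-cis-RA at 500 or 100 nM final alongside test compound for 18 h at 37 C.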

[19] = qHTS assay for small molecule agonists of the antioxidant response element (ARE) signaling pathway measured by Nrf2-dependant transcriptional activity - cell viability counter screen (AID 720653; active = well fitted curve in the direction sought with a large enough effect in the repeat runs; an effect the other way counts as inactive or inconclusive); conditions: ARE-bla HepG2 viability, CellTiter-Glo ATP luminescence, 16 h; max response: hits give low values
Outline: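 ARE-bla HepG2 cells (2,000/well) rested 5 hrs at 37C/5% CO2, then exposed to compounds in DMSO for 16 hrs. Viability was read in the same wells as intracellular ATP by luminescence, 30 min at room temperature after reagent addition.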

[20] = qHTS assay for cell viability of the p53RE-bla HCT-116 cell line (AID 743292); conditions: p53RE-bla HCT-116 viability, ATP luminescence, 16 h; series mostly up to 95 µM; note: nearly all actives have a fitted effect of over 55% in size
Outline: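 ATP-based luminescent viability (CellTiter-Glo, 30 min RT) after 16 h compound treatment at 37 C of p53RE-bla HCT-116 cells, seeded at 4,000 cells/well and rested 5 h before dosing.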

SMILES | Potency [1] | Potency [2] | Potency [3] | outcome [4] | Potency [5] | Potency [6] | outcome [7] | outcome [8] | Potency [9] | outcome [10] | outcome [11] | Potency [12] | Potency [13] | Potency [14] | Potency [15] | Potency [16] | Potency [17] | max response [18] | max response [19] | Potency [20]
Cc1cccc([N+](=O)[O-])c1C | > 92 µM | > 92 µM | > 92 µM | inactive | inactive | inactive | inactive | inactive | inactive | inactive | inactive | inactive | inactive | inactive | inactive | inactive | inactive | -8.9% and -18.4% | 4.89% and -2.35% | inactive
c1ccc2c(c1)[nH]c1ccccc12 | > 92 µM | > 92 µM | > 92 µM | inactive | inactive | inactive | inactive | inactive | inactive | inactive | inactive | inactive | inactive | inactive | inactive | inactive | inactive | 0.549% and -19.1% | -11% and -21.8% | inactive
OCCNCCO | > 92 µM | > 92 µM | > 92 µM | inactive | inactive | inactive | inactive | inactive | inactive | inactive | inactive | inactive | inactive | inactive | inactive | inactive | inactive | -2.15% and -2.6% | 2.63% and -10.1% | inactive
C=CCOC(=O)c1ccccc1C(=O)OCC=C | > 92 µM | > 92 µM | > 92 µM | inactive | inactive | inactive | inactive | inactive | inactive | inactive | inactive | inactive | inactive | inactive | inactive | inactive | inactive | -2.1% and -17.2% | -21% and -8.82% | inactive
Clc1cc(Cl)c(Cl)cc1Cl | > 92 µM | > 92 µM | > 92 µM | inactive | inactive | inactive | inactive | inactive | inactive | inactive | inactive | inactive | inactive | inactive | inactive | inactive | inactive | 6.25% and -33.5% | 2.91% and 4.61% | inactive
CCCCCCCCOC(=O)c1cc(O)c(O)c(O)c1 |  |  |  |  |  |  |  |  |  |  |  |  |  |  |  |  |  | -18.9% | -10.2% | inactive
O=[N+]([O-])c1cccc(Cl)c1Cl | > 92 µM | > 92 µM | > 92 µM | inactive | inactive | inactive | inactive | inactive | inactive | inactive | inactive | inactive | inactive | inactive | inactive | inactive | inactive | 13.3% and -13.6% | 3.32% and 9.85% | inactive
C=CC(=O)OCCOCCOCCOCCOC(=O)C=C | 6.78 µM (active) and 12.4 µM (active) | 24.8 µM (active) and 28.8 µM (active) | > 92 µM |  | 20 µM (active) | 7.94 µM (active) and 12.6 µM (active) |  |  |  | inactive | inactive | 50.1 µM (active) | 31.6 µM (active) | 15.8 µM (active) | 12.6 µM (active) | 15.8 µM (active) | 12.6 µM (active) and 15.8 µM (active) |  | -13% | inactive
C=Cc1ccccc1Cl | > 92 µM | > 92 µM | > 92 µM | inactive | inactive | inactive | inactive | inactive | inactive | inactive | inactive | inactive | inactive | inactive | inactive | inactive | inactive | -6.96% | -2.6% | inactive
COCC(=O)O | > 92 µM | > 92 µM | > 92 µM | inactive | inactive | inactive | inactive | inactive | inactive | inactive | inactive | inactive | inactive | inactive | inactive | inactive | inactive | 8.65% and -6.69% | 8.69% and 6.89% | inactive
